Screening data from PubChem.
FBW7 act: FBW7 E3 ligase activators, primary screen, biochemical, AlphaScreen, human. F-box/WD repeat-containing protein 7 (Homo sapiens), Q969H0. AlphaScreen FBW7–phospho-cyclin E peptide binding, activator screen. normalized activity (activation), % at 26.1 µM. actives 0.13% (n = 650,000); in the data active = normalized activity above about 1.9%;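 note: purified mutant Fbw7 with reduced substrate affinity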
Target sequence (Q969H0 whole entry, looked up): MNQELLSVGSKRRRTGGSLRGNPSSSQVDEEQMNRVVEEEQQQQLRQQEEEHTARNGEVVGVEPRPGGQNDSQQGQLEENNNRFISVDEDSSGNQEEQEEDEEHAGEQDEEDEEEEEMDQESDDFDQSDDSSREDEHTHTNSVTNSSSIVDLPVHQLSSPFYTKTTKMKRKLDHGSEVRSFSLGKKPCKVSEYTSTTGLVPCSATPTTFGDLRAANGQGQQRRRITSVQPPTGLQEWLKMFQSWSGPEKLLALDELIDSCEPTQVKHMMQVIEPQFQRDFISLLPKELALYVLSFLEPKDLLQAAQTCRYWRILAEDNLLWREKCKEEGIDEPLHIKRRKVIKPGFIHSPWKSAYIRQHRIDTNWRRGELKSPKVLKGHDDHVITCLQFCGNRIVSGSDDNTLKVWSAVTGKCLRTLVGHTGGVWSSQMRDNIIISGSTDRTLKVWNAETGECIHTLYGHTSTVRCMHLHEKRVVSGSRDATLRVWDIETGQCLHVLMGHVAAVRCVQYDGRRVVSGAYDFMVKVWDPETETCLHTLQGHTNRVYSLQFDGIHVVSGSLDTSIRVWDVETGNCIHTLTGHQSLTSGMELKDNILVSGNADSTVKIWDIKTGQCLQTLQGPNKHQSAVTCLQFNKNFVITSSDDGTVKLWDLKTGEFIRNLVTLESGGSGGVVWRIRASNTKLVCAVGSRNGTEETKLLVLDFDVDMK
TEAD-YAP block: TEAD-YAP interaction inhibition, primary screen, TEAD-YAP interaction inhibitor project, luminescence, HEK-TIYL cells; TEAD-Gal4/YAP UAS-luciferase luminescence; AID 1259422, 2018; inhibition, % at 9.12 µM; actives 1.4% (n = 640,000); in the data active = inhibition above about 32%;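 note: 0% = median of test compound wells and 100% = reference inhibitor wells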
MITF inh: MITF inhibitors, primary screen, biochemical, AlphaScreen, human; Microphthalmia-associated transcription factor (Homo sapiens), O75030; AlphaScreen MITF homodimerization, bead proximity signal; inhibition, % at 2.6 µM; actives 0.91% (n = 650,000); AID 1259374, 2018; in the data active = inhibition above about 50%;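 note: 0% = vehicle wells with protein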
GPR151 ag: activators of human GPR151, primary screen, cell-based, PathHunter beta-arrestin, luminescence. PathHunter beta-arrestin GPR151 cells. activation, % at 11.2 µM. actives 1% (n = 650,000); in the data active = activation above about 4.9%;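 note: 0% = median of compound wells and 100% = cells with positive control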
Starred values were filed as active, the others as inactive; . = no result shown. Shown are actives, neighbours in structure and some others; about 3.5% of the full set was active somewhere.

SMILES | FBW7 act | TEAD-YAP block | MITF inh | GPR151 ag
O=C(Nc1nc2ccccc2s1)c1ccccc1F | 1 | 87* | 2 | -11
CCOC(=O)C1=C(c2ccccc2)NC(SC)=C(C#N)C1c1cccnc1 (centres undefined) | 0 | 8 | 1 | 1
N=c1c2c(-c3ccccc3)c(-c3ccccc3)n(Cc3ccco3)c2ncn1CCO | 0 | 68* | 15 | -2
Cc1ccc2nc(-c3ccc(N)cc3)sc2c1 | 0 | 86* | 18 | -7
CC1(C)Cc2c(c(N3CCOCC3)nc3snc(N)c23)CO1 | 0 | 36* | 7 | 1
CCCn1nc(C(=O)OCC(=O)Nc2ccc([N+](=O)[O-])cc2Cl)c2ccccc2c1=O | 0 | 12 | 9 | -4
CC(C)C(=O)Nc1cc(-c2nc3cc(C(C)C)ccc3o2)ccc1Cl | 0 | 45* | -15 | 0
COc1ccc(CCNc2nc(Nc3cnccn3)nc3c2ncn3-c2ccsc2)cc1 | 0 | 5 | 3 | 3
CC(Oc1ccc2c(c1)OCO2)C(=O)NNC(=O)Nc1cccc(C(F)(F)F)c1 (centres undefined) | 1 | 10 | 11 | 4
CN=c1scc(-c2ccccc2Br)n1/N=C/c1ccc(O)cc1O | 0 | 96* | 6 | -3
COc1ccccc1/C=N/NC(=S)Nc1ccccc1OC | 0 | 46* | -4 | 1
CCn1nc(C)c(CNC(=O)c2ccc(OC3CCN(Cc4ccccn4)CC3)cc2)c1C | 0 | 52* | 9 | 0
COc1cc2nc(Nc3ccnn3C)nc(Nc3cc(OC)c(OC)c(OC)c3)c2cc1OC | 0 | 64* | 8 | 1
CCOC(=O)C1CCN(Cc2ccc(Cl)cc2Cl)CC1 | 0 | -1 | 39 | 0
COc1ccc(-c2cnc3ccc(NC4CCC(O)CC4)nn23)cn1 (centres undefined) | 0 | 36* | -13 | 2
COc1ccccc1OCc1nc2ccc(-c3ccnc(N)n3)cc2[nH]1 | 0 | 14 | 12 | 0
CCCNC1=C(N(C(C)=O)c2cccc(F)c2)C(=O)c2ccccc2C1=O | 0 | 93* | 7 | -5
COc1ccc(NC(=O)CSc2nc3ccccc3o2)cc1 | 1 | -55 | -3 | 3
Cc1cc(-c2cnc(N3CCCC3)nc2C2CCN(C(=O)c3scnc3C)CC2)on1 | 0 | 60* | -4 | 1
CCOc1ccc(C(=O)Nc2ccc(S(=O)(=O)N3CCCCC3c3cccnc3)cc2)cc1 (centres undefined) | 0 | 33* | 2 | 1
CN1CC(=O)N2CCN(C(=O)c3cccc4ccccc34)C[C@@H]2C1=O | 0 | -4 | 12 | 0
O=C(COc1ccccc1)NC(c1ccccc1)c1cc(Cl)c2cccnc2c1O (centres undefined) | 0 | -5 | 0 | -1
OCCNc1nc(Nc2ccccn2)nc2c1ncn2-c1ccsc1 | 0 | 69* | -5 | 1
COCCCN1C(=O)CC(CC(=O)N2CCC[C@H]2C(=O)OC)(c2ccccc2)C1=O (some centres undefined) | 1 | -36 | 18 | 0
Nc1c(C(=O)Nc2ccc([N+](=O)[O-])cc2)sc2nc3c(cc12)CCC3 | 0 | -40 | 11 | -1
SMILES | FBW7 act | TEAD-YAP block | MITF inh | GPR151 ag
COc1ccccc1OCC(=O)Nc1nc(CN2CCc3ccccc3C2)cs1 | 0 | -2 | 13 | -1
CCOC(=O)Nc1ccc(Cc2ccc(NC(=O)OCC)cc2)cc1 | 0 | 33* | -4 | 1
NC1=NC(=O)/C(=C\c2ccc(-c3cccc([N+](=O)[O-])c3)o2)S1 | 0 | -12 | 12 | -2
Nc1cccc(-c2cccc(C(=O)NCCCN3CCCC3=O)c2)c1 | 0 | 41* | 0 | 0
c1cc2c(cc1-c1cnc3ccc(NC4CCOCC4)nn13)OCO2 | 0 | 54* | -28 | 0
CCN(CC)CCCCCCNc1cc(OC)cc2c(C)ccnc12 | . | . | . | -2
CCN(CCC(=O)Nc1ccc(F)cc1)Cc1ccccc1 | 0 | 4 | 4 | -1
CC(=O)Nc1ccc(-c2nnc(SCC(=O)NCc3ccc(C)cc3)n2C)cc1 | 0 | 4 | 14 | -1
O=C1NC(=O)N(Cc2ccco2)C(=O)/C1=C/c1ccc(N2CCOCC2)cc1 | 0 | 8 | 73* | -1
COc1ccc(CCNC(=O)c2sc3ncnc(N4CCN(c5ccccn5)CC4)c3c2C)cc1OC | 0 | 70* | -5 | 0
O=C(Nc1ccc(Oc2ccccc2)cc1)c1ccc(F)c(S(=O)(=O)N2CCC3(CC2)OCCO3)c1 | 0 | 61* | 22 | -1
COCCNc1nccn2c(-c3ccccc3N(C)C)cnc12 | 0 | 3 | 17 | 0
COc1ccc(-c2nccc(NC3CC3)n2)cn1 | 0 | -42 | 17 | 0
O=C(CSc1nnnn1-c1ccc(F)cc1F)Nc1ccc2c(c1)OCCO2 | 0 | 38* | 3 | -1
OC1CCC(Nc2nc(NC3CCN(Cc4ccccc4)CC3)c3ncn(-c4ccsc4)c3n2)CC1 (centres undefined) | 0 | 60* | -5 | 4
COc1ccc(/C=N/N2CCN(Cc3ccc(Cl)cc3)CC2)c(OC)c1 | 0 | -2 | -10 | -1
COc1cccc(Nc2cn[nH]c(=O)n2)c1 | 0 | 1 | -1 | 0
Cc1cc(C)c(C(=O)/C=C/c2ccc(F)cc2)c(=O)[nH]1 | 0 | 19 | 7 | 0
CCOC(=O)c1[nH]c2c(c1C)C(=O)CC(c1ccccc1)C2 (centres undefined) | 0 | 47* | -10 | 0
Cc1oc2c(c1C(=O)N1CCN(C)CC1)C(=O)c1ccccc1C2=O | 0 | 48* | 20 | -1
Cc1nc2ccccn2c1-c1csc(Nc2ccc(Br)cc2Br)n1 | 0 | 55* | 2 | 0
CC(=O)c1ccc2c(c1)C1C=CCC1C(c1ccc(C(=O)O)cc1)N2 (centres undefined) | -1 | -3 | 67* | 1
Cc1ccc(C2=N/C(=C\c3ccccc3OCc3ccccc3)C(=O)O2)cc1 | 0 | 41* | -3 | 1
COc1ccc(C(=O)N/C(=C/c2ccc([N+](=O)[O-])cc2)C(=O)Nc2ccccc2)c(Cl)c1 | 0 | 2 | -11 | -1
COc1ccccc1-n1c(SCC(=O)Nc2ccccc2F)nnc1-c1cccnc1 | 0 | 58* | -5 | -1
SMILES | FBW7 act | TEAD-YAP block | MITF inh | GPR151 ag
COc1ccc(C(=O)Nn2c(SCC(=O)NCCc3ccccc3)nc3ccccc3c2=O)cc1 | 0 | 71* | -2 | 2
COC(=O)C1=CN(CC2CCCO2)C=C(C(=O)OC)C1c1cccc(Cl)c1 (centres undefined) | 0 | -7 | -17 | 1
c1cnc(Nc2nc(NC3CC3)c3ncn(C4CCCCC4)c3n2)cn1 | 0 | 42* | 7 | 5
Cc1ccc(N(C(=O)C(Cl)(Cl)Cl)C2C=CS(=O)(=O)C2)cc1 (centres undefined) | 0 | -2 | 8 | 1
O=C(N/C(=C/c1cccc([N+](=O)[O-])c1)C(=O)N1CCCCCC1)c1ccco1 | 1 | -5 | 7 | 3
CCCC(=O)Nc1ccc(-c2nc3cccnc3s2)cc1 | 0 | 15 | 9 | -2
